# The supplement of paper PMC11417369
# Over roughly 25,000 sequences, “ln(normalized median fluorescence intensity)” has its median near 6.7; the highest 2% begin near 10. The sample as a whole holds a higher share of the highest values than the screen did.
# Test system: PfHDP1 homeodomain (GST-tagged)
# Assay: gcPBM binding intensity (ln(normalized median fluorescence intensity)); higher = stronger DNA binding
# In short: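 The binding buffer was 1× PBS containing 1% milk, 0.2 mg/ml BSA, 0.5% salmon testes DNA and 0.03% Triton X-100. In it, GST-tagged P. falciparum DNA-binding domains expressed in E. coli were applied for 1 h to an Agilent 4 × 180k array of primer-extended double-stranded 36-bp intergenic genomic probes plus negative controls. Binding intensity, read with Alexa488 anti-GST antibody and a 488 nm scan, is the highest Masliner-normalised natural-log median intensity across replicate spots of either probe orientation.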
row,Sequence,gcPBM binding intensity (ln)
1,GCTTTTGTCATGTGCACACACGTATATATTATATAT [CACACA_site6146],11.5
2,CAACTAACATATATTCAACACACATATACCTTCAAC [CACACA_site8988],6.43
3,GTAATTTTTTTCTATACACACATATATATAATATAT [CACACA_site2655],7.08
4,TTTTGGCTGATCAGATTTAACAAAAAAAAAAAAAAA [CACACA_negctrl_site671],6.06
5,GAGAAATGGAGACACACACACATATTATATATATAT [CACACA_site1532],8.68
6,AGCACATAAATAATTAAACACACATTGTTCTAGACA [CACACA_site8746],6.3
7,ACAATTTTATTTAAAGTGCATGTAAAATTAAAACTT,7.44
8,AAAAAAAAGTTAAGCACACACATGAATAAATAATAC [CACACA_site840],6.94
9,TCGTATATGGATTTTGCACACAATTTTAATTTAAAT [CACACA_site4635],10.7
10,AACATGCAAACATGCACACAGAAAAAAAAAATATAT [CACACA_site1565],9.37
11,AATATAAGCAAATACACACACACATATAAATATGTA [CACACA_site7741],7.03
12,TTATAAAGAAAAAATTGCTTTAAAAGAAAGATTACA [CACACA_negctrl_site960],5.87
13,TAAAAATATATACATACATGCATACATATATATGTA [TGCATGCA_site774],6.47
14,TATTAATATATAGTAGTGCAATAAAGATATACTGAA,9.67
15,TGATATTTAAATTTTGCACACGCATATGAAATTAGG [CACACA_site1034],10.1
16,AGATAAAATATATATGCACACACATATATATTTCAT [CACACA_site9183],9.16
17,GTTGCACAATGTTACACACACAATATAGATCGTTAA [CACACA_site6717],9.91
18,ATCTAAATTTTTCCATGTACATATACTTTTATGCAT [XGTACX_site2683],7.08
19,AAAAAAAAAATGAGCACACATAAATAAAAACAAACA [CACACA_site1573],7.39
20,CTTACACCCATATATACACACATGTATATTTTATAT [CACACA_site4462],7.24
21,TATATATATATATATGTGCACATTTTATTAAAATGT,10.2
22,TTATATGTATTTCTTTGTACACATTTTTATATATAT [XGTACX_site1462],7.16
23,TTATTTACATCAAGTACATGCAGTAAAAAAAAAAAA [TGCATGCA_site351],6.41

row,Sequence,gcPBM binding intensity (ln)
1,TAATTACCATATGGTACACACATATATATATGTATA [CACACA_site3487],7.02
2,ATTTTTTTATTTTGTGCACACACATAAAAATATATA [CACACA_site762],11.4
3,GTAATATCAATATAAAGTACACACTATAGTATGTAT [XGTACX_site4714],6.4
4,TATATGTAGATTAAACGTACTTACAACGGAATTATC [XGTACX_site3036],6.67
5,ATCTTATATATACGTTGTACTACAGGATATGTCATA [XGTACX_site5734],6.63
6,TATATAGGTATCATTACACACATGTATACTTATTTG [CACACA_site7864],6.47
7,CTTGTCATTTGGCACACACACATGTATAGGTTATTA [CACACA_site5656],6.72
8,GAGTATATTTATATTGCACACAATTTTTTTATTTTT [CACACA_site2644],10.5
9,TTAAACTTGTTTTGGATGCACTATATAATTCATTTT [GTGCAC_site9549],7.2
10,ATATATATATATATTACACACTTTTTCTTTTTTTTT [CACACA_site2780],9.01
11,CCATGTCAAACATTTGCACACAAAAAAATAAAAATT [CACACA_site4546],9.71
12,ACATAAAATTGGAGCAAACACACAAGGTTGAAATTA [CACACA_site505],7.16
13,CATACTCTACATAGATGTACTCATTTAAAAAAAAAA [XGTACX_site6945],6.12
14,TTTAAATTTTAATATGCACACAAAATGTTATATTAA [CACACA_site8015],9.9
15,TACATACATACATACACACATACATATGTATATATA [CACACA_site2480],7.37
16,TCCTTAAAATATATCACACATTTCGTTCATTTATAA [CACACA_site4346],6.65
17,AAAAAAAAAAAAAACACACACAAATTTAATATATAT [CACACA_site1695],6.64
18,TATACCAGTTTTAAAAGTACTTGTGCATAAAAAATA [XGTACX_site4794],11
19,TTTTATAATATTTAAAGTACATTCTAAAAATATAAT [XGTACX_site8033],6.01
20,TTTCACATATATATGGTGCATATTTTATGTGTAAAT [GTGCAC_site9937],9.91
21,AACTGTACAATTTTTGTGCACAATAATTATTAATAT [GTGCAC_site9462],11
22,AGTAGGCATATTGGTTGTACAAAAAAATTATGCACC [XGTACX_site8925],10.6
23,GTGTATTTGGTGCGCACACACATGCAAAAAGAAATA [CACACA_site4768],9.15

row,Sequence,gcPBM binding intensity (ln)
1,TAGAATGTATGTAGTGCACACCTCTATAATATATTA [CACACA_site1873],10.5
2,AGAGTACAAGTAAATACACACATATAGATGAAAATA [CACACA_site6635],6.88
3,AGTAAATAACACAAATATGAATGAAAAAAAAAATAT [GTGCAC_negctrl_site235],6.82
4,TAGTTAACAAATAATGCACACAAATGGATAAAATTA [CACACA_site9240],10.6
5,TTATTAGAAAAATGCACACCAAAAAAAAAAAAAAAA [CACACA_site2522],8.93
6,CATACATACATACATACACACACATATATATATATA [CACACA_site8593],9.27
7,ATGCAAATAATATAAAGTACACAACATCGCCCAAAG [XGTACX_site1825],7
8,TATAATATATTTTAATGTACGTACATCCCGATTAAT [XGTACX_site7651],6.63
9,TTTTTTTTTTTTTTGTGTACATATAATGCACATTAT [XGTACX_site6505],10.1
10,AACAATAAATTATTATGTACACATATATTATATATA [XGTACX_site4629],6.47
11,AAATTAATATTATGTGCATGCACAAAGAGGAACGAC [TGCATGCA_site754],11.8
12,TTGTACAAAAATAATGCACACTATATCAAGTTTTTT [CACACA_site5898],10.3
13,TAAGGGATATGTATATGTACATACAAATATATATAA [XGTACX_site2892],6.63
14,TTTATTTTATCATTTGCACACGCACGCCCACATAAA [CACACA_site353],10.6
15,TTTTTTTTTTTTTTTGCACACACATTGAATTATTAT [CACACA_site198],9.13
16,ATAATTTCATAATACGTGCACATAATATATAAAAAA,10.9
17,ATCTGTACAGTTTTTGCACACATATAAATAAAAAAA [CACACA_site9198],10.7
18,TTTTTTTATCAATGTTGTACTTTTTTTTTTTTCCAT [XGTACX_site8864],6.18
19,TATTTTATATGAGGCACACAAATTTTAATTGTTATT [CACACA_site725],5.99
20,ATTAAAAAAATATAAACACACAAAAAAAAAATATAC [CACACA_site1100],7.06
21,AATCTAATATAATGCACACATAAAAAAAAATCAAAC [CACACA_site3633],10.7
22,TTTTAATATATAGAGTAACAAATTTGTCTATTAATA [CACACA_negctrl_site1495],6.6
23,TATATCTTATTTAACACACACAAAGAAAATAGAAAA [CACACA_site3732],6.81

row,Sequence,gcPBM binding intensity (ln)
1,TATATTTATGTATATGTGCACATAAATTTAAGAATG [GTGCAC_site9512],10.9
2,ATATTTTATTATATAGGTACACATAATTTCATGTAA [XGTACX_site415],6.34
3,AAAAAAAAAATTAATTGTACTAAAAAAATATTATAT [XGTACX_site8903],6.41
4,AAGAAAATATAAAATGCACACTATAAATTGTATATA [CACACA_site7928],9.72
5,TTCCTTTAACCCTGCACACATACATACATTTATATG [CACACA_site3953],8.51
6,TATTATATTATACATACACACCCATATAATATGTTT [CACACA_site8191],6.85
7,ATATATATATTAAAGGTGCACAAATAAATATATACA [GTGCAC_site9532],9.88
8,AATGAGGATATATACACACATACATTAAAAAAATAT [CACACA_site1849],6.67
9,TAGAAATATATTTATTGTACATTGTATATATTATAT [XGTACX_site7584],6.26
10,GAATGTCTAATTTTGATGCACACTTTTGTGCAATTA [CACACA_site2902],11.1
11,TATTTTTAACAGTGCACACATAACTTAATTATATGT [CACACA_site2194],9.55
12,TGTAGTCTGGAGAAAAGTACATAGTATCTGATAACC [XGTACX_site2018],6.4
13,ATATTTATACTATACACACCCAATTTAAAAAAAAAT [CACACA_site1163],7.11
14,TATTCATGCATATACACACACATATATTTATATTTT [CACACA_site7786],7.08
15,TGAACTCATAGGAAAACACACATATGTGCAATATAT [CACACA_site6231],11.3
16,ATTTTATTTATATACACACACATATATATATTATAT [CACACA_site822],7.09
17,AACACTTTAATTTATGCACACATATGGAACAACAGC [CACACA_site8241],10.2
18,TTTTCATATTATAGTGCACACAAAAATATATATATG [CACACA_site8929],10.3
19,TCGTCTCAATAATTATAATAAAAAAATTCCTAAGTC [CACACA_negctrl_site338],6.28
20,TATATATATATATATTTTTTTTTTTTATGCACATGG [CACACA_negctrl_site1573],10.1
